# Data taken from PubChem BioAssay (NCI).
# About 83,000 compounds went through this panel and 20% of them were active in at least one assay; those are over-represented in the sample as a whole.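 Results are percent growth after 48 hours of single-concentration exposure. 100 means growth as in untreated cells, lower positive values show inhibition; negative values down to -100 show cell death.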 Unmarked numbers belong to inactive results. Calls of active or inactive are those of the source. The calls were made as follows: active = growth percent below 10; inactive = the rest.
# Assays:
# Assay in all cases: NCI-60 one-dose screen, 48 h (100 = growth as untreated, 0 = no growth, -100 = all killed)
# Conditions in all cases: 10 µM
# [1] = test system: DU-145 prostate
# [2] = test system: K-562 leukemia
# [3] = test system: MDA-MB-231 breast
# [4] = test system: RXF 393 renal
# [5] = test system: SF-268 CNS
# [6] = test system: SF-295 CNS
# [7] = test system: SF-539 CNS
# [8] = test system: UACC-257 melanoma
# [9] = test system: M14 melanoma
# [10] = test system: HCT-15 colon
# [11] = test system: HT29 colon
# [12] = test system: SNB-75 CNS
# [13] = test system: SNB-19 CNS
# [14] = test system: U251 CNS
# [15] = test system: PC-3 prostate
# [16] = test system: SK-MEL-5 melanoma
# [17] = test system: UACC-62 melanoma
# [18] = test system: LOX IMVI melanoma
# [19] = test system: SK-MEL-28 melanoma
# [20] = test system: MALME-3M melanoma
Structure (SMILES),growth [1] [%],growth [2],growth [3],growth [4] [%],growth [5] [%],growth [6],growth [7],growth [8],growth [9],growth [10],growth [11],growth [12],growth [13] [%],growth [14] [%],growth [15],growth [16],growth [17] [%],growth [18],growth [19],growth [20]
COc1ccccc1Cn1cc2c(c1-c1ccccc1)CCc1cnoc1-2,51.8,19%,56%,38.3,37.5,-3.81% (active),11%,50%,34.5%,36%,12.4%,15.6%,53.5,39.7,29.9%,18.1%,50.1,38.1%,58.3%,
O=C(/C=C/c1nnc2n(Cc3ccccc3)c(=O)c3c4c(sc3n12)CCCC4)c1ccccc1,121,5.09% (active),106%,98.3,75.5,40.4%,99.6%,86.5%,92.7%,88%,106%,116%,99.4,40.6,105%,111%,99.6,84.7%,119%,
CCOC(=O)c1cc2c(n1Cc1ccccc1)-c1oncc1CC2,82.8,15.3%,95.8%,94.6,54.2,64.5%,90.5%,103%,99.6%,65.3%,35.4%,89.2%,86.2,95.6,76.2%,73.5%,75.8,80.9%,89.8%,
O=C1c2cc(Cl)ccc2-c2c(O)cc(Cl)cc21,98.8,57.2%,79.2%,68.8,86.1,99.1%,80.7%,105%,91.8%,81.6%,95.1%,81.2%,59.8,55.5,78%,53%,85,52%,106%,
CC1(C)Cc2c(cn(Cc3ccccc3)c2-c2ccccc2)-c2oncc21,103,74.7%,104%,98,107,99.5%,107%,101%,100%,101%,79.6%,103%,110,88.9,86.2%,83.5%,86.7,90.2%,112%,
CCOC(=O)c1sc(NC(=O)c2cc(OC)c(OC)c(OC)c2)nc1C,110,51.2%,96.3%,119,97.3,110%,103%,108%,118%,96.9%,99.8%,98.5%,118,106,65.1%,95.6%,88.5,97.3%,101%,
Cc1ccc(S(=O)(=O)N2CCc3ccccc3CC2)cc1,84.1,63.9%,83.7%,80.3,97.5,73%,97%,52.7%,80.6%,78.4%,91.8%,78.6%,68,56.3,36.4%,46.1%,74.1,76.4%,94.6%,
CC(=O)Oc1ccc(C2=Cc3ccc(OC(C)=O)cc3OC2C)cc1 (centres undefined),62.8,28.4%,67.9%,68.9,57.9,69.9%,28%,81.3%,49.8%,48.4%,93.7%,49%,85.2,43.3,66.3%,50.2%,45,44.4%,62.1%,
COc1cc(-c2nc(-c3nnc(-c4cccnc4)o3)c3ccccn23)cc(OC)c1OC,114,95.4%,97.7%,115,95.7,79.5%,107%,104%,110%,111%,97.4%,96.7%,102,95,101%,90.7%,106,97.3%,121%,
CCOC(=O)c1cc2c(n1Cc1cccc(OC)c1)-c1oncc1CC2,48.4,18.5%,52.7%,11.2,44.8,3.54% (active),15.8%,43.6%,16.8%,28.7%,4.06% (active),-5.1% (active),37.4,22.4,32.7%,8.61% (active),30.8,41.7%,37.8%,
CC(=O)Nc1ccc2c(c1)C(N1CC3CCC(CC3)C1)c1ccccc1-2 (centres undefined),109,58.9%,91.6%,81.9,92.7,101%,97.2%,84.1%,102%,53.3%,75.1%,88.6%,107,77.7,34.8%,49.3%,60.5,93.3%,108%,
CN(C)c1ccc2cc(-c3cc4c(oc3=O)-c3ccccc3OC4O)c(=O)oc2c1 (centres undefined),11,-55.8% (active),-39.8% (active),,56.9,-56.4% (active),19%,42.9%,-47.8% (active),7.71% (active),18.9%,24%,36.7,,-5.5% (active),-34% (active),33.4,-32.4% (active),64.5%,-59.3% (active)
Cc1ccc(NS(=O)(=O)c2ccccc2)c(NS(=O)(=O)c2ccccc2)c1,92.8,108%,103%,130,102,104%,110%,107%,102%,104%,102%,90.5%,95.2,98.6,94.6%,104%,87.9,94.5%,116%,
Oc1[nH]c2ccccc2c1/C=c1/cc2c(c(-c3ccc(C(F)(F)F)cc3)n1)=Nc1ccccc1-2,62.5,22.8%,45.6%,56.1,79.1,37%,83.5%,82.4%,33.5%,49.4%,20.2%,63.4%,82.7,60.1,34.9%,57.2%,77,60.5%,52.8%,
CCCCNC(=O)Oc1ccc(/C(=C(\C)c2ccc(OC)cc2)c2ccc(OCCN3CCCCC3)cc2)cc1,72.9,-0.634% (active),53.4%,28.6,66.9,12.5%,5% (active),-9.86% (active),-54.8% (active),0.377% (active),7.84% (active),70.6%,69.9,38.9,43.3%,44.7%,44,20.1%,2.55% (active),
